Screen size: about 310,000 compounds; about 14,000 (4.5%) showed an effect of 50% or more. The effect is printed as a negative number. The entries come from a sample that favours strong results as a whole.
These compounds were tested against human ether-à-go-go-related gene (hERG) potassium channel (human, UniProt Q12809) (assay: primary screen, population patch clamp on CHO cells stably expressing hERG; higher = less effect of the substance).
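Also: peak tail current of the secondary pulse compared with the same well before compound.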

human ether-à-go-go-related gene (hERG) potassium channel, sequence (Q12809 whole entry, looked up): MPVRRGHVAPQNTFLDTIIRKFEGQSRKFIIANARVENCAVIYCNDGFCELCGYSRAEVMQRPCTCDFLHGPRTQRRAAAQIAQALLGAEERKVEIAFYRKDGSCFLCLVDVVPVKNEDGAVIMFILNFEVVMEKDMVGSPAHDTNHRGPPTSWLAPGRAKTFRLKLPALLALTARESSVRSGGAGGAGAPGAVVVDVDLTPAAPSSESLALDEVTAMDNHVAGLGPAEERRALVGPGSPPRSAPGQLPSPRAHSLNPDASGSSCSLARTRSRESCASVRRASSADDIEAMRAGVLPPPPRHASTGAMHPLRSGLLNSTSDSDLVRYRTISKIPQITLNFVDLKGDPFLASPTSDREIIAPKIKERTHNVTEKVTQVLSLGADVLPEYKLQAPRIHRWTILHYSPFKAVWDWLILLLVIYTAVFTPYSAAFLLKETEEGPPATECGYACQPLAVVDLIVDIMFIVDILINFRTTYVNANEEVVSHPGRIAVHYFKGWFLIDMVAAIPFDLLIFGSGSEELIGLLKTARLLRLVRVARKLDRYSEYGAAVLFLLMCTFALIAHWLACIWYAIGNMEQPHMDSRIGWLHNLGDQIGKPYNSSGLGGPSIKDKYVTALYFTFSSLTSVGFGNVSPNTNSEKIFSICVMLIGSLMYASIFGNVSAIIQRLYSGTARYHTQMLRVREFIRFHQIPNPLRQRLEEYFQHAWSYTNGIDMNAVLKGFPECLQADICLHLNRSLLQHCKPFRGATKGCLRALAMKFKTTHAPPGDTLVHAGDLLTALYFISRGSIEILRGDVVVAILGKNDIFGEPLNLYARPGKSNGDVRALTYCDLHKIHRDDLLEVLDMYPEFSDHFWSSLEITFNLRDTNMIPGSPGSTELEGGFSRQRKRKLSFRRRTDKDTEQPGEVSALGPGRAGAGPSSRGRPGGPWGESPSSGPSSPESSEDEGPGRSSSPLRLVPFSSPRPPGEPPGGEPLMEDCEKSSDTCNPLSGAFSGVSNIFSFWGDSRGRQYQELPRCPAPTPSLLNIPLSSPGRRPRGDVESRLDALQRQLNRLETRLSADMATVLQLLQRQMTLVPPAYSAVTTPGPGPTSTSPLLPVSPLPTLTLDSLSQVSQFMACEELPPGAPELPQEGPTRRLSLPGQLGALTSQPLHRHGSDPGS

Row | Structure (SMILES) | hERG current change (%, negative = inhibition) at 10uM [%]
1 | COCCn1c(C(C)C)nc2oc3ccccc3c(=O)c2c1=O | 3.05
2 | CC(C)c1nc(SCC(=O)NCc2ccccc2)n[nH]1 | 2.8
3 | OCCC1CN(Cc2cnn(-c3ccccc3Cl)c2)CCN1Cc1ccsc1 (centres unmarked) | -11.7
4 | CCN(CC)CCCOC(=O)c1ccc(OC)cc1O.Cl | -40.9
5 | Cc1cc(NC(=O)COC(=O)CC2CCCC2)c([N+](=O)[O-])cc1C | 9.34
6 | O=C(Nc1nccs1)c1ccc(-c2ccc(Cl)cc2Cl)o1 | 25.5
7 | Cc1n[nH]c(C)c1CCCCOc1ccc([N+](=O)[O-])cc1 | -16.4
8 | CC(NC(=O)c1ccccc1C(=O)O)c1ccc(-n2ccnc2)cc1 (centres unmarked) | 16
9 | COc1ccccc1N1CCN(CC(O)COCc2cccs2)CC1.Cl (centres unmarked) | -19.8
10 | CCCCNC(=O)C1CCN(c2nc(C)cc(C)n2)CC1 | 17
11 | CCn1c(=O)cc(OCC(=O)N2CCN(c3cccc(C(F)(F)F)c3)CC2)c2ccccc21 | -48.2
12 | Cc1ccc(S(=O)(=O)N2CCN(C(=O)c3c(-c4ccccc4)noc3C)CC2)cc1 | -4.97
13 | CCCC(c1nnnn1Cc1ccc(F)cc1)N1CCN(C)CC1 (centres unmarked) | -2.88
14 | CSc1ccc(/C=C(/NC(=O)c2ccccc2)C(=O)NCCN2CCOCC2)cc1 | -44.8
15 | CCOCCCNC(=O)C(NC(=O)c1ccccc1O)c1ccccc1 (centres unmarked) | 7.92
16 | CCCCN(C(=O)c1ccc([N+](=O)[O-])s1)c1c(N)n(CC(C)C)c(=O)[nH]c1=O | 5.29
17 | Cc1cc(N2CCN(c3ccccc3)CC2)n2cc(-c3ccccc3)nc2n1 | -75.3
18 | COc1ccccc1C(CCN(Cc1cccs1)C(C)=O)c1ccco1 (centres unmarked) | -2.93
19 | COc1cc2nc(SCC(=O)NCCc3ccccc3)n(Cc3ccco3)c(=O)c2cc1OC | -43.3
20 | CCn1c(SCC(=O)NCc2ccco2)nnc1-c1cccs1 | -8.86
21 | O=[N+]([O-])c1ccccc1NC1CCN(Cc2ccccc2)CC1 | -64.4
22 | COc1ccc(S(=O)(=O)N2CCN(CC(=O)Nc3cc(C(F)(F)F)ccc3Cl)CC2)cc1 | -4.6
23 | Cc1nnc(NC(=O)CSc2nnc(C)n2Cc2ccccc2)s1 | 17.7

Row | Structure (SMILES) | hERG current change (%, negative = inhibition) at 10uM [%]
24 | CCC(C)NCCCOc1ccc(Cl)cc1C(C)(C)C.O=C(O)C(=O)O (centres unmarked) | -8.48
25 | COc1ccccc1NC(=S)N(Cc1cccnc1)Cc1ccco1 | -33.6
26 | CC(=O)N[C@@H](C)c1nc2ccccc2n1CCCN1CCN(c2nc(-c3ccc(C)cc3)cs2)CC1 | -56.2
27 | COc1ccc(OCC(=O)OCC(=O)N2CC(=O)Nc3ccccc32)cc1 | -3.16
28 | COc1cc(OC)cc(C(=O)N2CCN(C(=O)COc3ccc4ccccc4c3)CC2)c1 | -64.8
29 | CCN(CC)c1ccc(C(=O)c2ccccc2C(=O)O)c(O)c1 | 3.8
30 | CCOC(=O)CC(NC(=O)c1cc2cccc(OC)c2oc1=O)c1ccc(OC)cc1 (centres unmarked) | -5.76
31 | CN(/N=C/c1ccc(C(C)(C)C)cc1)C1=NCCN1 | -71.6
32 | CS(=O)(=O)N1CCN(C(=O)c2cc(-c3ccncc3)nc3ccc(Cl)cc23)CC1 | -12.8
33 | O=C(COc1ccc([N+](=O)[O-])cc1)N(Cc1cccs1)C1CCS(=O)(=O)C1 (centres unmarked) | -52.3
34 | CCc1ccccc1N/N=C(/C)c1c(O)cc(C)oc1=O | -1.91
35 | O=C(OCc1ccc([N+](=O)[O-])cc1)c1cc([N+](=O)[O-])ccc1N1CCOCC1 | -76.1
36 | CCOC(=O)CN1C(=O)SC(Nc2ccc(C)cc2)C1=O (centres unmarked) | 27.1
37 | Cc1ccccc1CNC(=O)CCC(=O)N1CCOc2ccc(Cl)cc21 | -24.2
38 | CCOC(=O)N1CCC(NS(=O)(=O)c2ccc(C#N)cc2)CC1 | -2.64
39 | CCN(CC(=O)NCc1ccc(Cl)cc1)C(=O)c1ccc2cc(OC)ccc2c1 | 3.72
40 | COC(=O)Cc1coc2cc(OC)ccc12 | 11.9
41 | CC(C)(C)c1cc(C(=O)NCCCn2ccnc2)cc(C(C)(C)C)c1.Cl | 13.1
42 | COc1cccc2c(N/N=C/c3ccc(O)c(O)c3)cc(C)nc12 | 18.9
43 | COc1ccc(C(=O)Cc2ccc(OC)c(OC)c2)c(OC)c1 | -0.547
44 | CCC(Oc1ccccc1)C(=O)NC1CCCCCC1 (centres unmarked) | -0.406
45 | CN(C)CCNc1ncnc2oc(-c3ccccc3)c(-c3ccccc3)c12 | -60.7
46 | O=C(NCCN1CCOCC1)c1cccc(S(=O)(=O)Nc2ccc(F)cc2)c1 | -5.27

Row | Structure (SMILES) | hERG current change (%, negative = inhibition) at 10uM [%]
47 | O=C(c1ccc(CN2CCOCC2)cc1)N1CCN(c2ccccc2)CC1 | 3.02
48 | CCC1CCCCN1c1cc(C)nc2cc(-c3cccc(C)c3)nn12 (centres unmarked) | -1.65
49 | N#Cc1ccc(-c2csc(-c3ccno3)n2)cc1 | -14.6
50 | CCOC(=O)N1CCN(C(=O)c2ccccc2N(Cc2ccccc2)S(=O)(=O)c2ccc(OC)cc2)CC1 | -26.3
51 | O=C(NCC1CCCO1)C1CCN(C2CCN(CCCC3CCCC3)CC2)CC1 (centres unmarked) | -58
52 | Cc1ccc(-n2c(-c3ccncc3)n[nH]c2=S)c(C)c1 | 13.7
53 | CCOc1ccc(/C=N/NC(=O)C2CC2)c(OCC)c1 | 2.21
54 | NC(=O)c1ccc(NC(=O)c2cc(S(=O)(=O)N3CCCCC3)ccc2N2CCOCC2)cc1 | -13.9
55 | N#CCC(=O)Nc1ccc(C(=O)OCC(=O)Nc2ccccc2-c2ccccc2)cc1 | 9.2
56 | CCOC(=O)C1CCN(C(=O)CCNS(=O)(=O)c2ccc3c(c2)CCN3C(=O)CC)CC1 | 7.82
57 | CCOC(=O)N1CCN(C(=O)CN(Cc2ccc(Cl)cc2)S(C)(=O)=O)CC1 | -15.5
58 | COc1ccc(C2(CNS(=O)(=O)c3ccc(C)cc3)CCOCC2)cc1 | 15.4
59 | Cc1c(C)c(C)c(CN2CCSCC2)c(C)c1C | 18.4
60 | COc1ccc(C(=O)N/C(=C\c2cn(C)c3ccccc23)C(=O)NCCCN2CCOCC2)cc1 | 4.94
61 | CCN1CCCC1CNC(=O)c1ccc(Sc2ccccc2Cl)c([N+](=O)[O-])c1 (centres unmarked) | -64.1
62 | COc1ccc(C)cc1NC(=O)CCCN1C(=O)C(c2ccccc2)Oc2cccnc21 (centres unmarked) | 2.21
63 | O=C(c1cccs1)N1CCN(c2ncc(C(F)(F)F)cc2Cl)CC1 | -65
64 | O=C(NC(=S)Nc1ccc(Oc2ccc(Cl)cc2)cc1)c1ccccc1 | 10.7
65 | O=C(NCc1ccccn1)Nc1cccc([N+](=O)[O-])c1 | 11.6
66 | O=C(/C=C/c1ccc2ccccc2n1)N1CCN(S(=O)(=O)c2ccc(F)cc2)CC1 | -52.4
67 | O=C(CNC(=O)c1ccc(Br)o1)NCc1ccccc1 | 6.66
68 | Cc1ccc(N(CC(O)CN2CCCCC2)S(=O)(=O)c2ccc(C)cc2)cc1 (centres unmarked) | 13.8
69 | COc1ccc(N(CC(O)CN2CCCCC2)S(=O)(=O)c2ccc(C)cc2)cc1 (centres unmarked) | -78.6

Row | Structure (SMILES) | hERG current change (%, negative = inhibition) at 10uM [%]
70 | CS(=O)(=O)N1CCN(Cc2ccc(C(F)(F)F)cc2)CC1.O=C(O)C(=O)O | 0.441
71 | COc1cccc(C(=O)N2CCN(Cc3ccc(OC)cc3OC)CC2)c1.O=C(O)C(=O)O | -38.9
72 | COc1ccc(-n2c(SCC(=O)Nc3nc(C)cs3)nnc2-c2ccoc2C)cc1 | -81
73 | CCOC(=O)c1ccc(NC(=O)CSc2nnc(-c3cccs3)n2CC)cc1 | 5.69
74 | COC(=O)Cn1c(C(=O)N2CCCC2)cc2c1C[C@H]1CN(C(=O)c3ccccc3)[C@@](Cc3ccc(F)cc3)(C(=O)OC)[C@@H]21 | -67.4
75 | COc1nc(NCCN2CCOCC2)nc(Nc2ccc([N+](=O)[O-])cc2)n1 | -50.7
76 | CCC1=NN(C(=O)c2cccnc2)C(O)(C(F)(F)F)C1 (centres unmarked) | 3.08
77 | CS(=O)(=O)c1ccc2nc(NC(=O)c3ccc(N4CCCC4=O)cc3)sc2c1 | 13.3
78 | O=C(N/N=C/c1cccs1)c1cncc(Br)c1 | -10.1
79 | COc1ccc(S(=O)(=O)n2nc(-c3cc(OC)c(OC)c(OC)c3)cc2N)cc1OC | -2.63
80 | CN(C)CCN(C(=O)c1ccc(N2C(=O)CCC2=O)cc1)c1nc2cc3c(cc2s1)OCO3.Cl | 0.227
81 | Brc1ccc2c(c1)OCCOCCOCCOCCOCCOCCO2 | -70.8
82 | CCCCCCCNC(=O)C1(CC2CC(c3cccc(Br)c3)=NO2)CCN(C(=O)Cc2ccc(F)cc2)CC1 (centres unmarked) | -7.08
83 | O=C(NCC1(N2CCCCC2)CCCCC1)c1cccc(NS(=O)(=O)c2ccccc2)c1 | -64.4
84 | CCCn1c(=O)[nH]c(=O)c2c1nc(-c1ccc(OC(F)F)c(OC)c1)n2CCOC | -50.5
85 | Cc1ccnn1CC(=O)N/N=C/c1ccc([N+](=O)[O-])s1 | -3.9
86 | Cn1nccc1C(=O)Nc1ccc(OC(=O)c2ccnn2C)cc1 | -6.68
87 | CC(=O)c1ccc(NC(=O)C(C)N2CCN(C/C=C/c3ccccc3)CC2)cc1 (centres unmarked) | -71.4
88 | C/C(=N\Nc1ccc([N+](=O)[O-])cc1)c1ccc(O)cc1 | -1.55
89 | COc1ccccc1NC(=O)c1oc2ccc(C)cc2c1C | 14.1

Source: article PMC4336329 (PLoS ONE, 2015)
